Experimental data: PMC8384837, “Expanding the binding specificity for RNA recognition by a PUF domain”
Numbering of substitutions follows the chain as printed.

How the values were obtained:
Assay in all cases: yeast three-hybrid, YBZ-1, SC-Leu-His + 0.5 mM 3-AT, 4 days
Conditions in all cases: tags: N-Gal4 AD-HA kept; label: inside an RPR1-promoter hybrid RNA with tandem MS2 sites; ssRNA
PUM1 PUF domain R6-SFM = biological target: T1, PUM1 PUF domain R6-SFM (Homo sapiens, UniProt Q14671 828-1176, N1043S;Y1044F;Q1047M)
T1 sequence: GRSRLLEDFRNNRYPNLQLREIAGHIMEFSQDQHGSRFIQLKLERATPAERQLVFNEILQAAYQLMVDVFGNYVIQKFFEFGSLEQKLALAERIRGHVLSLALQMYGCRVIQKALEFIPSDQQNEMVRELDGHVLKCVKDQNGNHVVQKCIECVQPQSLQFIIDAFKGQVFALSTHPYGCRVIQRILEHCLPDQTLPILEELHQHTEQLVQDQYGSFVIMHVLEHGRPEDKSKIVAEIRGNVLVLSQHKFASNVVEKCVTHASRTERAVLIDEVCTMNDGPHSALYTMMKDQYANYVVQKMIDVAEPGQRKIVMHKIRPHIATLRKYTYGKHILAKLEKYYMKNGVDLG
Outline: (§1)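 Pumilio-1 PUF domain libraries, randomized (NNK) at the three base-contacting residues of each repeat, were co-expressed with matching RNA elements from a centromeric plasmid in strain YBZ-1 (LexA–MS2 coat fusion, HIS3 reporter). Transformants were plated on SC-Leu (input) and SC-Leu-His + 0.5 mM 3-AT (selection) for four days, and repeat regions were PCR-amplified and Illumina-sequenced. The interaction score is the log2 change in variant frequency from input to selection, with pseudocount 1 where absent.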

PUM1 PUF domain R6-GFS = biological target: T2, PUM1 PUF domain R6-GFS (Homo sapiens, UniProt Q14671 828-1176, N1043G;Y1044F;Q1047S)
T2 sequence: T1 sequence with S216G, M220S
Outline: as §1

PUM1 PUF domain R7-RVS = PUM1 PUF domain R7-RVS (Homo sapiens, UniProt Q14671 828-1176, S1079R;N1080V;E1083S)
Outline: as §1

PUM1 PUF domain R5-RVC = PUM1 PUF domain R5-RVC (Homo sapiens, UniProt Q14671 828-1176, C1007R;R1008V;Q1011C)
Outline: as §1

PUM1 PUF domain R5-KQM = PUM1 PUF domain R5-KQM (Homo sapiens, UniProt Q14671 828-1176, C1007K;R1008Q;Q1011M)
Outline: as §1

PUM1 PUF domain R5-KGN = PUM1 PUF domain R5-KGN (Homo sapiens, UniProt Q14671 828-1176, C1007K;R1008G;Q1011N)
Outline: as §1

PUM1 PUF domain R2-EPW = PUM1 PUF domain R2-EPW (Homo sapiens, UniProt Q14671 828-1176, N899E;Y900P;Q903W)
Outline: as §1

PUM1 PUF domain R3-RAW = PUM1 PUF domain R3-RAW (Homo sapiens, UniProt Q14671 828-1176, C935R;R936A;Q939W)
Outline: as §1

With “GGCUAGAACUAGUGGAUCCCCCGGCGCCCGGCGGCUCGAGCCCGGGUAAGUGUAAAUAGUCUGCAUGCCGCCGGGCGCCAUGCCUGCAGGUCGACUCUAGAAAACAUG” the binding signal (PUM1 PUF domain R6-SFM) was 2.95 log2 enrichment (interaction score) and the binding signal (PUM1 PUF domain R6-GFS) was 2.76 log2 enrichment (interaction score).
For “GGCUAGAACUAGUGGAUCCCCCGGCGCCCGGCGGCUCGAGCCCGGGUAAGUUUAAAUAGUCUGCAUGCCGCCGGGCGCCAUGCCUGCAGGUCGACUCUAGAAAACAUG”, the binding signal (PUM1 PUF domain R7-RVS) was 3.16 log2 enrichment (interaction score).
In the case of “GGCUAGAACUAGUGGAUCCCCCGGCGCCCGGCGGCUCGAGCCCGGGUAAGUGUCAAUAGUCUGCAUGCCGCCGGGCGCCAUGCCUGCAGGUCGACUCUAGAAAACAUG”, the binding signal (PUM1 PUF domain R5-RVC) is reported as 2.54 log2 enrichment (interaction score).
In the case of “GGCUAGAACUAGUGGAUCCCCCGGCGCCCGGCGGCUCGAGCCCGGGUAAGUGUUAAUAGUCUGCAUGCCGCCGGGCGCCAUGCCUGCAGGUCGACUCUAGAAAACAUG”, the binding signal (PUM1 PUF domain R5-KQM) is reported as 4.71 log2 enrichment (interaction score) and the binding signal (PUM1 PUF domain R5-KGN) is reported as 3.75 log2 enrichment (interaction score).
With “GGCUAGAACUAGUGGAUCCCCCGGCGCCCGGCGGCUCGAGCCCGGGUAAGUGUAAAGAGUCUGCAUGCCGCCGGGCGCCAUGCCUGCAGGUCGACUCUAGAAAACAUG” the binding signal (PUM1 PUF domain R2-EPW) was 3.25 log2 enrichment (interaction score).
For “GGCUAGAACUAGUGGAUCCCCCGGCGCCCGGCGGCUCGAGCCCGGGUAAGUGUAAGUAGUCUGCAUGCCGCCGGGCGCCAUGCCUGCAGGUCGACUCUAGAAAACAUG”, the binding signal (PUM1 PUF domain R3-RAW) was 1.15 log2 enrichment (interaction score).
With “GGCUAGAACUAGUGGAUCCCCCGGCGCCCGGCGGCUCGAGCCCGGGUAAGUGUAAUUAGUCUGCAUGCCGCCGGGCGCCAUGCCUGCAGGUCGACUCUAGAAAACAUG” the binding signal (PUM1 PUF domain R3-RAW) was 4.11 log2 enrichment (interaction score).
